Screening results deposited in PubChem by National Center for Advancing Translational Sciences (NCATS).
An excerpt weighted towards active compounds, which were near 14% of everything screened.
LASV entry inh: inhibitors of Lassa virus binding or cell entry | Lassa virus pseudotype entry inhibition, cell reporter | actives 1.2% (n = 300,000) | Potency, µM (doses to about 37.9 µM), most hits filed as inhibitors; calls by dose curve; tested in HEK293 cells; further: nearly all actives have a fitted effect of over 50% in size
MARV entry inh: inhibitors of Marburg virus binding or cell entry; Marburg virus pseudotyped entry inhibition, cell reporter; Potency, µM (doses to about 37.8 µM), hits mostly inhibitors; actives 1.8% (n = 300,000); calls by dose curve; tested in HEK293 cells
HCV inh: HCV inhibition; actives 3.4% (n = 340,000); Potency, µM (series often up to 41.8 µM), actives largely listed as inhibitors; Huh7.5.1 HCVcc-Cre infection, luciferase reporter, 44 h
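Seed cells (1,000/well) for 4 h; treat with compound and infect with HCVcc-Cre, moi about 0.5. Incubate 44 h, then detect luciferase activity.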
Pf growth 96h: P. falciparum growth inhibition at 96 hours. P. falciparum luciferase reporter growth, 96 h. Potency, µM (highest dose often 28.7 µM), actives largely listed as inhibitors. actives 6.9% (n = 320,000). AID 504834
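Erythrocytes infected with luciferase-expressing P. falciparum were dispensed at 2% hematocrit and 0.05% parasitemia (final), then incubated with compounds 96 hours at 37 C in 5% CO2. Luminescence after detection reagent addition reported growth.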
HCMV antiviral: inhibitors of human cytomegalovirus | HFF cells, HCMV-luciferase reporter, 72 h; hits give low values | AID 1259415 | activity change, negative = inhibition, % at 57.5 µM | actives 4.5% (n = 410,000); in the data active means activity change below about -60%; inconclusive means no clear call, values can overlap the other calls; inactive means above about -39%
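Cell-based, HFFs, 1000 cells/well, 16 h 37C; cpds in DMSO + HCMV-luc, MOI 1 PFU/cell; 72 h 37C; OneGlo luminescence after 5 min RT; norm. to buffer vs Salinomycin 10uM.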
Pf growth 48h: inhibits P. falciparum growth in the first generation, 48 h | Potency, µM (highest dose often 28.7 µM), most hits filed as inhibitors | actives 5.9% (n = 310,000) | P. falciparum luciferase growth in erythrocytes, 48 h
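Firefly luciferase activity from engineered P. falciparum reports growth; inhibitors lower the luminescent signal. Cultures contained 2% hematocrit erythrocytes at 0.1% final parasitemia.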
Numbers stand for hits; i = inactive; ? = inconclusive; nt = not tested or not shown; + = active, no number; ! = not active in a repeat; [ ] = dose if it differs, or a comment. Unless noted, the call rests on the fitted dose curve; in most records, active means well fitted inhibition curve with a large enough effect; inconclusive means small, poorly fitted or top-dose-only effect, or another doubt; inactive means no such curve, though single readings can be large or run the other way.

SMILES	LASV entry inh	MARV entry inh	HCV inh	Pf growth 96h	HCMV antiviral	Pf growth 48h
Cc1nc(Sc2ccc(Br)cc2)c(C#N)c(C)c1[N+](=O)[O-]	?	?	?	9.3µM	-77	?
COc1cc([C@H]2[C@@H]3CCCC[C@]3(O)CCN2CC(=O)Nc2ccc(C)cc2C)ccc1O	?	?	i	?	i	?
Cc1c(Cc2ccccc2)[n+](=O)c2ccccc2n1[O-]	nt	nt	nt	nt	i	nt
NCC(c1ccccc1)c1c[nH]c2ccccc12 (stereo not drawn)	i	?	?	i[5.75 µM]	i	i
COc1ccc(/C=N/NS(=O)(=O)c2ccc(C)cc2)cc1	i	i	i	3.29µM	nt	i
CCC(C(=O)Nc1cc(C)ccc1C)n1c(=O)c(C(F)(F)F)nc2ccccc21 (stereo not drawn)	i	nt	nt	nt	i	nt
CCCOc1nc2c(c(=O)n(C)c(=O)n2C)n1Cc1cccc2ccccc12	i	?	?	nt	-91	13µM
O=C(C[n+]1cc(Br)cc2ccccc21)c1ccccc1	nt	nt	i	i	i	i
Cc1nn(-c2ccccc2)c(OC(=O)c2ccccc2)c1S(=O)(=O)c1ccccc1	i	?	nt	nt	i	nt
CC(C)CC1NC(=O)c2cccnc2-n2c1nc1ccccc1c2=O (stereo not drawn)	nt	nt	nt	nt	i	nt
CCc1cccc(C)c1NS(=O)(=O)c1ccc2c(c1)NC(=O)C(C)C(=O)N2 (stereo not drawn)	i	nt	nt	nt	i	nt
O=C(CC1S/C(=N/N=C/c2c[nH]c3ccc(OCc4ccccc4)cc23)NC1=O)Nc1ccccc1 (stereo not drawn)	i	i	i	12µM	i	i
O=C(CSc1nnc(COc2ccccc2)n1-c1ccccc1)c1ccccc1	?	i	i	?	i	i
C/C(=N\NC(=O)Nc1ccccc1)c1ccc2ccccc2c1	?	i	i	i	i	i
CCCn1c2c(c(O)c(C(=O)NCCCN(CC)CC)c1=O)CCCC2	i	10µM	?	i	i	?
COc1cccc(OC(=O)c2ccccc2)c1OC(=O)c1ccccc1	?	i	i	nt	i	nt
O=C(Nc1cccnc1)c1ccccc1-c1ccccc1	nt	nt	i	i	-60.4	i
O=S(=O)(Nc1cccc(C(F)(F)F)c1)c1ccc(-c2cnc(C3CC3)o2)cc1	?	nt	nt	nt	i	nt
O=C(NC1CC(=O)N(c2ccccc2)C1)c1cc2ccccc2o1 (stereo not drawn)	i	nt	nt	nt	?	nt
NC(=NCCCCCCN=C(N)/N=C(\N)Nc1ccc(Cl)cc1)/N=C(\N)Nc1ccc(Cl)cc1	nt	nt	?	?	-94.6!	0.329µM
COc1ccccc1N1CCN(c2nc3c(S(=O)(=O)c4ccc(C)c(C)c4)nnn3c3ccc(Cl)cc23)CC1	nt	i	nt	nt	i	nt
O=C(Nc1cccc([N+](=O)[O-])c1)c1cccc(C(=O)Nc2cccc([N+](=O)[O-])c2)c1	nt	nt	i	?	i	2.94µM
Cc1ccc(-c2[nH]ncc2/C=N/n2c(COc3ccccc3)nc3ccccc3c2=O)cc1	?	?	11µM	10µM	-78	12µM
Cc1cc(-c2ccc(Br)s2)nc(-n2cccc2)n1	i	i	11.2µM	i	i	i
COc1ccccc1NC(=O)CCn1nc(-c2ccccc2)c2ccccc2c1=O	i	?	nt	nt	i	nt
SMILES	LASV entry inh	MARV entry inh	HCV inh	Pf growth 96h	HCMV antiviral	Pf growth 48h
C[C@H](NC(=O)[C@@H]1CCCN1C(=O)[C@@H]1CCCN1C(=O)c1cccs1)c1ccccc1	nt	nt	nt	nt	i	nt
O=[N+]([O-])c1ccc2[nH]c3c(c2c1)CCCC3	nt	nt	11µM	i	?	i
O=C1c2ccc3c4c(ccc(c24)C(=O)N1c1ccc(O)cc1)C(=O)N(c1ccc(O)cc1)C3=O	i	i	?	4.65µM	i	i
Cc1ccc(N2C(=O)c3ccccc3NC2(C(=O)O)c2ccccc2)cc1Cl (stereo not drawn)	nt	nt	i	i	-98	i
COc1ccc(N2CCN(C(=O)c3ccc4nc(N5CCC(C)CC5)sc4c3)CC2)cc1	?	i	nt	nt	i	nt
CN(C)CCNC(=O)CCCN1C(=O)c2cccnc2Oc2ccc(Cl)cc21	i	nt	nt	nt	i	nt
O=C(Cn1c(=O)nc(-c2ccccc2)c2cc(Cl)ccc21)NCCCc1ccccc1	i	i	nt	nt	i	nt
Cc1ccc(OCCOC(=O)Nc2ccccc2)cc1	i	i	i	i	-62	i
Cc1cc(C)c2c(CC(=O)N3CCN(c4cccc(Cl)c4)CC3)coc2c1	i	?	nt	nt	i	nt
CCCN(CC(=O)Nc1cc(Cl)cc(Cl)c1)CC(=O)Nc1ccc(F)c(F)c1F	?	?	?	9.3µM	-87	?
CCC1CCCCN1C(=O)COc1ccc(S(=O)(=O)N2CCOCC2)cc1Cl (stereo not drawn)	nt	nt	i	?	i	?
Cc1ccc(C)c(CN2C(=O)c3ccccc3S(=O)c3ccc(C(=O)N4CCN(c5ccccn5)CC4)cc32)c1 (stereo not drawn)	?	?	11.2µM	?	-98.2	11.7µM
CCN(CC)S(=O)(=O)c1ccc(-c2ccc(S(=O)(=O)N(CC)CC)cc2)cc1	?	?	?	?	-64	i
c1ccc2c(c1)CCN(c1ncnc3nc[nH]c13)C2	i	i	i	?	i	i
Cn1c(-c2sccc2OCc2ccccc2)n[nH]c1=S	i	i	i	?	i	10µM
O=C(CCNC(=O)C1CCN(S(=O)(=O)c2ccccc2)CC1)NCc1ccc(Cl)cc1Cl	nt	nt	i	?	-74.6	i
Cc1ccnc(Sc2ccc([N+](=O)[O-])cc2[N+](=O)[O-])n1	?	13µM	?	?	i	nt
COC(=O)[C@]1(C#N)CC(=O)N([C@H](C)[C@@H](O)c2ccccc2)[C@@H]1c1ccccc1	nt	nt	nt	nt	i	nt
c1ccc2c(c1)CCOC2CNCCCN1CCCCC1 (stereo not drawn)	i	?	?	12µM	i	?
O=C1CC(O)(c2ccccc2)C(c2ccccc2)=C1c1ccccc1 (stereo not drawn)	i	?	i	11.7µM	i	10.4µM
COc1ccccc1NC(=O)CSCc1cc(=O)c2c(C)cc(C)cc2[nH]1	i	nt	nt	nt	i	nt
O=C(COc1ccccc1Cl)Nc1ccc(N2CCCC2)cc1	nt	nt	?	i	i	i
Cc1ccc([C@H]2C[C@@H](O)[C@H](n3cc(COC(=O)c4ccccc4)nn3)CN2CC2CCCCC2)cc1	i	nt	nt	nt	-89	nt
CC(C)CCn1c(COc2ccccc2)n[nH]c1=S	i	i	i	i[1.15 µM]	-61.7	i[1.15 µM]
O=C(CN1C(=O)c2ccccc2S1(=O)=O)c1ccccc1Cl	nt	nt	nt	i	-86	i
